From PubChem BioAssay (NCATS)
Results filed as inconclusive are left out. Entries that show only a call come without a potency. Calls of active or inactive are those of the source. Unless noted, the call rests on the fitted dose curve.

Target: Glucocorticoid receptor (Homo sapiens) (UniProt P04150)
Experiment: qHTS assay for small molecule agonists of glucocorticoid receptor signaling (AID 588532; active means well fitted curve in the direction sought with a large enough effect in the signal ratio, with a control signal flat; the % refers to the signal ratio)
Details: HeLa MMTV-bla, beta-lactamase ratio, agonist, 18 h; activation: stronger effect = higher value, percent of dexamethasone control, DMSO zero
How it was run: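 Quantitative HTS using CellSensor MMTV-bla HeLa cells in charcoal/dextran-treated serum; compounds tested up to 92 uM. After 18 h at 37 C, CCF4 dye reported reporter induction.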

Glucocorticoid receptor (Homo sapiens), sequence (P04150 whole entry, looked up): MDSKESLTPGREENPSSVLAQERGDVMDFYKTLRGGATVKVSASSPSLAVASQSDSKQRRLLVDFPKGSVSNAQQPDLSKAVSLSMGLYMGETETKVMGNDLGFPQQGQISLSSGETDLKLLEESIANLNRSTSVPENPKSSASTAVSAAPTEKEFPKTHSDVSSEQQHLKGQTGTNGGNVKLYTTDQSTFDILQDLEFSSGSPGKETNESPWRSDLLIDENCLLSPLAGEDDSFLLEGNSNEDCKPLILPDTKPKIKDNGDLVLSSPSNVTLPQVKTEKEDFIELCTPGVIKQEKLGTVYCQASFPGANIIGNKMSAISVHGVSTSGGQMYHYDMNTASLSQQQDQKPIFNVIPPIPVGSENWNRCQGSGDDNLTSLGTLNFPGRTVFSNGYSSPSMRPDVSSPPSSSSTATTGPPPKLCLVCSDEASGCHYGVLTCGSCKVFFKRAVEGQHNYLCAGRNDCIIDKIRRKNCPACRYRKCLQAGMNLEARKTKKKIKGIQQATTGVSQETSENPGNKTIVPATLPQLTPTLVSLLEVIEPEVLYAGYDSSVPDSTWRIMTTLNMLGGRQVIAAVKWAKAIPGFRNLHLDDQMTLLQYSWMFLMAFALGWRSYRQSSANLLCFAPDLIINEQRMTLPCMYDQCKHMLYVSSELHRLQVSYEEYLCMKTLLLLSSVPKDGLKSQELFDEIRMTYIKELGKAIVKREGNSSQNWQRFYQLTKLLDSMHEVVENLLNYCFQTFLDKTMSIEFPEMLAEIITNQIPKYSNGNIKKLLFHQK

Structure (SMILES)	activation
S=C([S-])NCCNC(=S)[S-].[Mn+2]	-3.05% (inactive)
S=C(S)NCCNC(=S)S	-2.17% (inactive)
COc1cc(OC)nc(Sc2cccc(Cl)c2C(=O)O)n1	5.02% (inactive)
CCOP(=O)(OCC)Oc1nc(Cl)c(Cl)cc1Cl	-1.13% (inactive)
CC1(C)[C@@H](C=C(Cl)Cl)[C@@H]1C(=O)OCc1cccc(Oc2ccccc2)c1	0.397% (inactive)
S=C([S-])NCCNC(=S)[S-].S=C([S-])NCCNC(=S)[S-].[Mn+2].[Zn+2]	13.6% (inactive)
C1CC[CH]([Sn]([CH]2CCCCC2)[CH]2CCCCC2)CC1	-10.4% (inactive)
N#Cc1c[nH]cc1-c1cccc2c1OC(F)(F)O2	-6.3% (inactive)
OC(c1ccc(Cl)cc1)(c1cncnc1)c1ccccc1Cl (stereo unspecified)	-10.1% (inactive)
CC1(C)C(C=C(Cl)Cl)[C@H]1C(=O)OCc1cccc(Oc2ccccc2)c1 (stereo partly specified)	0.728% (inactive)
CCc1cnc(C2=NC(C)(C(C)C)C(=O)N2)c(C(=O)O)c1 (stereo unspecified)	-7.69% (inactive)
O=C1C(Cl)=C(Cl)C(=O)c2ccccc21	-5.64% (inactive)

Target: Glucocorticoid receptor (Homo sapiens) (UniProt P04150)
Experiment: qHTS assay for small molecule antagonists of glucocorticoid receptor signaling (AID 588533; active means well fitted inhibition curve with a large enough effect in the signal ratio, with a control signal flat, not every such curve was filed as active; the % refers to the signal ratio;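 further: cells stimulated with 2 nM dexamethasone as agonist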)
Details: HeLa MMTV-bla, GRE beta-lactamase ratio, antagonist mode, 18 h; series mostly up to 76.8 µM
How it was run: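 Antagonist-mode qHTS: compound titrations added to GRE-bla HeLa cells, then dexamethasone 2 nM final; 18 h, 37 C. CCF4 FRET fluorescence normalized to dexamethasone and DMSO; IC50 from Hill fit.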

Structure (SMILES)	Potency
CC/C(=N\OC/C=C/Cl)C1=C(O)CC(C2CCOCC2)CC1=O (stereo unspecified)	inactive
COc1cc(OC)nc(Sc2cccc(Cl)c2C(=O)O)n1	inactive
ClC1=C(Cl)C2(Cl)C3C4OC4C(Cl)C3C1(Cl)C2(Cl)Cl (stereo unspecified)	inactive
c1ccc2c(c1)oc1ccccc12	inactive
C1CC[CH]([Sn]([CH]2CCCCC2)[CH]2CCCCC2)CC1	inactive
CC(C)(C)OOC(C)(C)CCC(C)(C)OOC(C)(C)C	inactive
ClC1=C(Cl)C(Cl)(Cl)C(Cl)=C1Cl	inactive
CNC(=O)O/N=C(\C)SC	inactive

Target: Peroxisome proliferator-activated receptor delta (Homo sapiens) (UniProt Q03181)
Sequence (Q03181 whole entry, looked up): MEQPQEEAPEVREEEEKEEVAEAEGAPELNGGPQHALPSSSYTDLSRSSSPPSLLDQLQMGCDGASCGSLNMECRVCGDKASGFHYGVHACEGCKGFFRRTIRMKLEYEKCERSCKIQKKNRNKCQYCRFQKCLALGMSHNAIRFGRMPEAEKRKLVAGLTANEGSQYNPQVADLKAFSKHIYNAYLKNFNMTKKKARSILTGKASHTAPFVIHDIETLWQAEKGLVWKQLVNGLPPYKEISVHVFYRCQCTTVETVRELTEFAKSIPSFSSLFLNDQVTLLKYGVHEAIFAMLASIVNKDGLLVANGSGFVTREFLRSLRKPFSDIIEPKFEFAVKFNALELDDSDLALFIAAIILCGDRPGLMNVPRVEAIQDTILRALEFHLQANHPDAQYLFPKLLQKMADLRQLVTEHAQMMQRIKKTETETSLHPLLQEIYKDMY
Experiment: qHTS assay for small molecule agonists of peroxisome proliferator-activated receptor delta signaling (AID 588534)
Details: HEK293T PPARdelta-UAS-bla, beta-lactamase ratio, 18 h; series mostly up to 76.7 µM
How it was run: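 Agonist-mode beta-lactamase reporter readout (CCF4 dye, 2 h at RT) after 18 h at 37 °C exposure to a titration; Hill-equation fitting gave EC50 and maximal response.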

Structure (SMILES)	outcome
O=C1OC2(c3cc(Br)c(O)c(Br)c3Oc3c2cc(Br)c(O)c3Br)c2c(Cl)c(Cl)c(Cl)c(Cl)c21	inactive
C/C=C(/C)C#N	inactive
C=C(C#N)C(=O)OCC	inactive
O=C(O)C(c1ccc(Cl)cc1)c1ccc(Cl)cc1	inactive
Cc1ccc(C(=O)c2ccccc2)cc1	inactive
CC1(N)CCC(C(C)(C)N)CC1 (stereo unspecified)	inactive
CCOP(=O)(OCC)Oc1nc(Cl)c(Cl)cc1Cl	inactive
CC1(C)[C@@H](C=C(Cl)Cl)[C@@H]1C(=O)OCc1cccc(Oc2ccccc2)c1	inactive
C/C(=C\C(C)CC(C)CC(C)C)C1CC(=O)OC1=O (stereo unspecified)	inactive
CC(C)=CCC/C(C)=C/C=O	inactive
ClC1=C(Cl)C2(Cl)C3C4OC4C(Cl)C3C1(Cl)C2(Cl)Cl (stereo unspecified)	inactive
CCN(Cc1cccc(S(=O)(=O)O)c1)c1ccc(C(=C2C=CC(=[N+](CC)Cc3cccc(S(=O)(=O)[O-])c3)C=C2)c2ccccc2)cc1	inactive
S=C(NC1CCCCC1)NC1CCCCC1	inactive
c1ccc2c(c1)oc1ccccc12	inactive
CC(=O)c1cc(C)oc1C	inactive
CCOc1ccc(NC(C)=O)cc1N	inactive
CCCOCC(C)O (stereo unspecified)	inactive
N#Cc1c[nH]cc1-c1cccc2c1OC(F)(F)O2	inactive
CC/C=C1/OC(=O)c2ccccc21	inactive
O=C1CCCCCCCCCCC1	inactive
ClC1=C(Cl)C(Cl)(Cl)C(Cl)=C1Cl	inactive
ClCCl	inactive
OC(c1ccc(Cl)cc1)(c1cncnc1)c1ccccc1Cl (stereo unspecified)	inactive
CC1CCCO1 (stereo unspecified)	inactive
CC(=O)C1(C)CC2=C(CCCC2(C)C)CC1C (stereo unspecified)	inactive
CNC(=O)O/N=C(\C)SC	inactive
CCN(CC)c1cccc(O)c1	inactive
CCC=O	inactive
CCc1cnc(C2=NC(C)(C(C)C)C(=O)N2)c(C(=O)O)c1 (stereo unspecified)	inactive
O=[N+]([O-])c1ccc(Cl)cc1Cl	inactive

Test system: not listed separately
Experiment: qHTS assay for small molecule antagonists of peroxisome proliferator-activated receptor delta signaling (AID 588535; active means well fitted inhibition curve with a large enough effect in the signal ratio, with a control signal flat, not every such curve was filed as active; the % refers to the signal ratio;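 on max response: cells co-treated with a PPAR-delta agonist as stimulator during compound exposure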)
Details: HEK293T PPARd-UAS-bla, beta-lactamase FRET ratio, 18 h; 460 nm channel
How it was run: (§1)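 Titrations were run on PPAR-delta-UAS-bla HEK293T cells in charcoal/dextran-stripped serum, incubated 18 h at 37 C. CCF4 fluorescence (460/530 nm) after 2 h RT; Hill equation yields IC50 and maximal response.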

Structure (SMILES)	max response
CC/C(=N\OC/C=C/Cl)C1=C(O)CC(C2CCOCC2)CC1=O (stereo unspecified)	17.7%
ClC1=C(Cl)C2(Cl)C3C4OC4C(Cl)C3C1(Cl)C2(Cl)Cl (stereo unspecified)	-5.72%
c1ccc2c(c1)oc1ccccc12	3.99%
OC(c1ccc(Cl)cc1)(c1cncnc1)c1ccccc1Cl (stereo unspecified)	31.8%
CNC(=O)O/N=C(\C)SC	24.5%
CCc1cnc(C2=NC(C)(C(C)C)C(=O)N2)c(C(=O)O)c1 (stereo unspecified)	6.03%

Target: Peroxisome proliferator-activated receptor delta (Homo sapiens) (UniProt Q03181)
Experiment: as above
Details: HEK293T PPARd-UAS-bla, beta-lactamase FRET ratio, 18 h; series mostly up to 76.7 µM
How it was run: as §1

Structure (SMILES)	Potency
CC/C(=N\OC/C=C/Cl)C1=C(O)CC(C2CCOCC2)CC1=O (stereo unspecified)	inactive
ClC1=C(Cl)C2(Cl)C3C4OC4C(Cl)C3C1(Cl)C2(Cl)Cl (stereo unspecified)	inactive
c1ccc2c(c1)oc1ccccc12	inactive
OC(c1ccc(Cl)cc1)(c1cncnc1)c1ccccc1Cl (stereo unspecified)	inactive
CNC(=O)O/N=C(\C)SC	inactive
CCc1cnc(C2=NC(C)(C(C)C)C(=O)N2)c(C(=O)O)c1 (stereo unspecified)	inactive

Target: Peroxisome proliferator-activated receptor gamma (Homo sapiens) (UniProt P37231)
Sequence (P37231 whole entry, looked up): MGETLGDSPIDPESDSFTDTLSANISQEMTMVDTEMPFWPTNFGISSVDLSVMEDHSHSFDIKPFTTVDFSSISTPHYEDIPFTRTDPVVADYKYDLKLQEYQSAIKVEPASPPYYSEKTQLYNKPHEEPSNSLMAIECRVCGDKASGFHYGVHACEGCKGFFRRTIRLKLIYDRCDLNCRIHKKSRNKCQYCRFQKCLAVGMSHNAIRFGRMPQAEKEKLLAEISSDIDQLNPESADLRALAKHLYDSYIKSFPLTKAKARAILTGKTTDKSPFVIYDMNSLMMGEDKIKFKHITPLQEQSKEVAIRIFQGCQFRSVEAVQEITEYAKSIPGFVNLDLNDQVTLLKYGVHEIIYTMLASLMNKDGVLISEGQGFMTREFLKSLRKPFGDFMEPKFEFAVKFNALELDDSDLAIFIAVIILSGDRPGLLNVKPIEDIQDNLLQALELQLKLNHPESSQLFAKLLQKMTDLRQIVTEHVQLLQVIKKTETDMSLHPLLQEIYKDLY
Experiment: qHTS assay for small molecule agonists of peroxisome proliferator-activated receptor gamma signaling (AID 588536; active means well fitted curve in the direction sought with a large enough effect in the signal ratio, with a control signal flat, not every such curve was filed as active; the % refers to the signal ratio)
Details: HEK293 PPARg-UAS-bla, beta-lactamase ratio, 16 h; series mostly up to 76.7 µM
How it was run: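 Beta-lactamase reporter read-out: CCF4 fluorescence (ex 405, em 460/530 nm) after 2 h at RT. HEK293 GeneBLAzer cells were treated for 16 h at 37 C. Hill fits gave EC50 and efficacy versus 2 uM rosiglitazone (100%) and DMSO (0%).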

Structure (SMILES)	Potency
CC/C(=N\OC/C=C/Cl)C1=C(O)CC(C2CCOCC2)CC1=O (stereo unspecified)	inactive
COc1cc(OC)nc(Sc2cccc(Cl)c2C(=O)O)n1	inactive
ClC1=C(Cl)C2(Cl)C3C4OC4C(Cl)C3C1(Cl)C2(Cl)Cl (stereo unspecified)	inactive
CCc1cnc(C2=NC(C)(C(C)C)C(=O)N2)c(C(=O)O)c1 (stereo unspecified)	inactive
